From the supplement of paper PMC10338343
± gives the standard deviation. Whole data set: some 8,200 sequences, median “pre-steady-state target cleavage rate” near 0.024, cut for the highest 2% near 1.3. For the sample, the highest values were picked, then their nearest neighbours and some sequences at random.

Test system: MIWI (PIWIL1) piRISC loaded with L1MC piRNA (30 nt)
Test: pre-steady-state target cleavage rate (min^-1); MIWI and MILI are mouse PIWI proteins and EfPiwi is from a freshwater sponge; tags in brackets are library labels; higher = faster piRNA-guided slicing of the target
Settings: guide: L1MC piRNA 5'p-UAACUAAAUACUAUGCAAGCUGUAGGUCCU
Outline: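 In Cleave-'n-Seq, a transcribed, DNA-blocked target RNA library (0.1 nM) was combined with 1 nM active affinity-purified piRISC bearing one synthetic guide, with or without 500 nM GTSF1 partner protein. Reactions ran in HEPES–potassium acetate buffer at 33 °C for 0–8 or 0–960 min. Uncleaved targets were sequenced and normalised to depth and to weakly complementary targets, three trials were pooled, and k3 was capped at 0.0001 min^-1. The pre-steady-state cleavage rate was obtained by fitting a burst-and-steady-state model.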

[1] = auxiliary factor: 500 nM mouse GTSF1
[2] = auxiliary factor: none (no GTSF1)

| Sequence | pre-steady-state target cleavage rate [1] | pre-steady-state target cleavage rate [2] |
| --- | --- | --- |
| UCCUGGAUGAGCUUGCUUAGAAUUUAGUUA | 0.0359 ± 0.0063 | 0.00574 ± 0.0024 |
| UCCUGGAUGUGCUUGCAUAGUAUUUACAUA | 0.08 ± 0.017 | 0.0058 ± 0.0031 |
| AGGACCUACAUCUUGCAUAGUAUUUAGUUA | 1.39 ± 0.036 | 0.0767 ± 0.012 |
| UCCACCUACAGCUUGCAUUCAAUUUAGUUA | 0.0179 ± 0.0084 | – |
| UGGACCUACAGCUUGAAUAGUAUUUAGUUA | 1.63 ± 0.08 | 0.0423 ± 0.0078 |
| UGGCCUACAGCUUGCAUAGUAUUUAGUUA | 1.46 ± 0.076 | 0.0761 ± 0.014 |
| UCGACUUACAGCUUGCAUAGUAUUUAGUUA | 1.56 ± 0.045 | 0.0755 ± 0.013 |
| UCGACCUACAGGUUGCAAAGUAUUUAGUUA | 1.33 ± 0.054 | 0.0193 ± 0.0046 |
| UUGACCUACAGCUUGCAUAGUAUUUAGUUA | 1.16 ± 0.061 | 0.0724 ± 0.012 |
| UCCUGGAACAGCUUGUAUAGUAUUUAGUUA | 1.37 ± 0.056 | 0.0564 ± 0.012 |
| UGGUGGUACAGCUUGCAUAGUAUUUAGUUA | 1.3 ± 0.046 | 0.0711 ± 0.012 |
| UCGAACCUACAGCUUGCAUAGUAUUUAGUUA | 1.37 ± 0.046 | 0.0781 ± 0.016 |
| UGGACCAACAGCUUGCAUAGUAUUUACUUA | 0.299 ± 0.018 | 0.0367 ± 0.0063 |
| UCCUGGAUGAGCUAGCAUAGUAUAUAGUUA | 0.194 ± 0.031 | 0.00454 ± 0.0041 |
| UCCUGGUUCAGCUUGCAUAGUAUUUACUUA | 0.18 ± 0.041 | 0.0237 ± 0.0048 |
| UCGACCUACACCUUGCAUAGUAUUUACUUA | 0.254 ± 0.034 | 0.0244 ± 0.0036 |
| AGGACCGUACAGCUUGCAUAGUAUUUAGUUA | 1.16 ± 0.061 | 0.0943 ± 0.019 |
| UCGAGCUACACCUUGCAUAGUAUUUAGUUA | 1.01 ± 0.046 | 0.0524 ± 0.0089 |

| Sequence | pre-steady-state target cleavage rate [1] | pre-steady-state target cleavage rate [2] |
| --- | --- | --- |
| UCCUCCAACAGCUUGCAUAGUAUUUAGAUA | 0.491 ± 0.042 | 0.0201 ± 0.0048 |
| UCCUGCUACUCGUUGCAUAGUAUUUACAAA | 0.0303 ± 0.0091 | – |
| UCCUGGUACAGCUUGCAUAGUUAUUAGUUA | 0.115 ± 0.018 | 0.018 ± 0.0051 |
| UCCUCCUACAGCUUGCAUAGUACUUUAGUUA | 0.588 ± 0.024 | 0.00867 ± 0.0017 |
| UGGACCCUACAGCUUGCAUAGUAUUUAGUUA | 1.42 ± 0.074 | 0.0808 ± 0.015 |
| UCCUGGAUCAGCUUGCAUACUAAUUAGUUA | 0.0563 ± 0.0091 | 0.00771 ± 0.0023 |
| UCGACCUACUAGCUUGCAUAGUAUUUAGUUA | 0.784 ± 0.042 | 0.0512 ± 0.01 |
| AGGACCUUCAGCUUGCUUAGUAUUUAGUUA | 1.44 ± 0.055 | 0.0546 ± 0.01 |
| AGGACCUACAGCUUGCAUAUUAUUUAGUUA | 1.23 ± 0.074 | 0.0773 ± 0.017 |
| UCCUGGAUCAGCUUGCAUAGUAAUUAGAUA | 0.216 ± 0.036 | 0.0126 ± 0.0029 |
| UCGUCCUACACCUUGCAUAGUAUUUAGUUA | 0.986 ± 0.045 | 0.0586 ± 0.0084 |
| ACGACCUUCAGCUUGCAUAGUAUUUAGUUA | 1.45 ± 0.042 | 0.0921 ± 0.015 |
| UCCUCUUACAGCUUGCAUAGUAUUUAGUUA | 1.62 ± 0.055 | 0.061 ± 0.0099 |
| AGGACCUACAGCUUGCUUAGAAUUUAGUUA | 0.377 ± 0.04 | 0.00929 ± 0.0032 |
| UCCACCUACAGCUUGCAAAGUAUUUAGUUA | 0.937 ± 0.044 | 0.0318 ± 0.0069 |
| AUGACCUACAGCUUGCAUAGUAUUUAGUUA | 1.06 ± 0.03 | 0.0859 ± 0.013 |
| UGGACCUAGUCCUUGCAUAGUAUUUACAAA | 0.0221 ± 0.0084 | – |
| UGGACCUACAGCUUGCAUAGUAUUUAGUCA | 0.934 ± 0.05 | 0.0559 ± 0.011 |
